WRN helicase inh-1: blocks human WRN helicase | Q14191 | WRN helicase unwinding, fluorescent forked duplex, kinetic | Potency, µM (series often up to 114 µM), inactives show top-dose activity change, negative = inhibition, usual class: inhibitors | hit rate 0.46% among 360,000; note: % is set by controls: 0 for no effect and ±100 for the full control effect; nearly all actives have a fitted effect of over 55% in size
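Fluorescence dequenching readout, ex 525 nm/em 598 nm, kinetic mode: forked duplex DNA (100 nM final) with adjacent fluorophore and quencher unwound by WRN (20 nM final) with 2 mM ATP. Compound preincubation 15 min, room temperature.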
BLM helicase inh-1: blocks DNA unwinding by human BLM helicase; P54132; recombinant BLM DNA unwinding, fluorescence dequenching; Potency, µM (titrated, usually from 56.1 µM), for inactives: at the top dose activity change, negative = inhibition, hits mostly inhibitors; hit rate 0.2% among 350,000; AID 2528;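 note: plate controls were vehicle for no effect and no enzyme for full effect; nearly all actives have a fitted effect of over 35% in size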
FEN1 inh-1: human FEN1 inhibition | Recombinant FEN1 flap cleavage, fluorescence, 15 min | Potency, µM (doses to about 114 µM), without a hit: top-dose activity change, negative = inhibition, actives largely listed as inhibitors | hit rate 0.35% among 390,000 | AID 588795; note: % is set by controls: 0 for no effect and ±100 for the full control effect; nearly all actives have a fitted effect of over 65% in size
Target sequence (P39748 whole entry, looked up): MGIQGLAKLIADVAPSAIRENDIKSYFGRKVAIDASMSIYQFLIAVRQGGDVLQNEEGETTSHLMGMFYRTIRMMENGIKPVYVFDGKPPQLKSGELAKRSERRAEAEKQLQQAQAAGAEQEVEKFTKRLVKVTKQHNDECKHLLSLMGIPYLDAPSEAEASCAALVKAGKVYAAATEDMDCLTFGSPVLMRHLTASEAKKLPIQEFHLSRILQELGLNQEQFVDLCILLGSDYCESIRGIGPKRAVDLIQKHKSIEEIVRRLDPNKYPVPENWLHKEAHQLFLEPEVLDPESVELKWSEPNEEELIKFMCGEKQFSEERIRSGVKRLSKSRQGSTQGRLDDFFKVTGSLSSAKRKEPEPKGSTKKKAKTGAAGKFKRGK
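With each library titrated from low to high concentration, compounds met 10 nM FEN1 for 15 min at room temperature before 50 nM substrate was added; readings at 0 and 15 min fed four-parameter Hill curve fits.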
APEX1 inh: blocks human APE1 abasic DNA cleavage; recombinant APE1, TAMRA/BHQ-2 abasic DNA cleavage fluorescence; Potency, µM (series often up to 65.8 µM), for inactives: top-dose activity change, negative = inhibition, usual class: inhibitors; hit rate 0.35% among 350,000; P27695;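 note: plate controls were vehicle for no effect and reference inhibitor for full effect; nearly all actives have a fitted effect of over 55% in size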
Target sequence (P27695 whole entry, looked up): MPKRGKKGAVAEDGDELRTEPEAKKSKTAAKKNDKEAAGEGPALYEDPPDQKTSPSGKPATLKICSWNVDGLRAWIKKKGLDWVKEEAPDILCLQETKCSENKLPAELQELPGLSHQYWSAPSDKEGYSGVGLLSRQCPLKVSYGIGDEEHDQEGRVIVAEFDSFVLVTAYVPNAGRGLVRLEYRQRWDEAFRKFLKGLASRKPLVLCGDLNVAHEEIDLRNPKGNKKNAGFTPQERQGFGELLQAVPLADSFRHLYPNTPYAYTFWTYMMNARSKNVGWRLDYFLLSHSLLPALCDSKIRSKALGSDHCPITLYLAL
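Measures dequenching upon AP-site incision of a 5'-TAMRA/3'-BHQ-2 THF-containing duplex, 50 nM; human APE1 0.75 nM after 15 min room-temperature exposure to compound; kinetic three-point read at one-minute spacing.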
L3MBTL1 block: inhibitors of human L3MBTL1; Potency, µM (highest dose often 57.1 µM), for the others: top-dose activity, negative = inhibition, hits mostly inhibitors; Q9Y468; hit rate 0.66% among 230,000; AlphaScreen L3MBTL1–H3K9me1 peptide binding; AID 485360; note: % is set by controls: 0 for no effect and ±100 for the full control effect; nearly all actives have a fitted effect of over 60% in size
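AlphaScreen proximity signal between nickel-chelate acceptor and streptavidin donor beads (final 10 ug/mL) reports binding of 50 nM L3MBTL1 to 75 nM biotin-H3 K9me1 peptide; complex incubated with compounds 30 min at room temperature; cefsulodin titration as control.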
RECQ1 helicase: inhibitors of human RECQ1 DNA helicase; RECQ1 DNA unwinding, red fluorescence kinetic read; Potency, µM (top dose mostly 57.3 µM), for inactives: top-dose activity, negative = inhibition, hits mostly inhibitors; hit rate 0.54% among 240,000;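 note: plate controls were vehicle for no effect and no enzyme for full effect; nearly all actives have a fitted effect of over 30% in size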
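RECQ1T1 50 nM; forked duplex (20 bp + 30-nt ss tails) 200 nM, ATP 2 mM final; pH 8.0, 2 mM MgCl2, 2.5 ug/ml poly(dI-dC); 15 min compound preincubation; discontinuous kinetic read over 2 h at RT.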
FEN1 inh-2: FEN1 inhibition, cherry-pick retest; shares compounds with FEN1 inh-1; FEN1 flap cleavage, TAMRA/BHQ2 fluorogenic DNA substrate; Potency, µM, hits mostly inhibitors; hit rate 79% among 880; AID 720498; note: nearly all actives have a fitted effect of over 60% in size
WRN helicase inh-2: WRN helicase inhibition, cherry-pick retest; shares compounds with WRN helicase inh-1; WRN helicase DNA unwinding, fluorescence kinetic; Potency, µM (series often up to 57.1 µM), for the others: top-dose activity, negative = inhibition, most hits filed as inhibitors; hit rate 63% among 610; AID 720497; note: nearly all actives have a fitted effect of over 65% in size
TO displacement: binds DNA, flagged in WRN inhibitor counterscreen; Potency, µM (top dose mostly 57.1 µM), without a hit: at the highest dose activity change, negative = inhibition, hits mostly inhibitors; AID 720499; shares compounds with WRN helicase inh-1; hit rate 10% among 610; thiazole orange DNA binding displacement, fluorescence;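 note: drop in dye fluorescence marks compound binding to DNA; % is set by controls: 0 for no effect and ±100 for the full control effect; nearly all actives have a fitted effect of over 60% in size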
BLM helicase inh-2: blocks human BLM helicase in WRN counterscreen; Potency, µM (series often up to 57.1 µM), inactives show at the highest dose activity change, negative = inhibition, hits mostly inhibitors; hit rate 60% among 610; Recombinant BLM helicase DNA unwinding, red fluorescence; AID 720503; shares compounds with WRN helicase inh-1; note: nearly all actives have a fitted effect of over 60% in size
An asterisk follows results filed as active; i = inactive; ? = inconclusive; . = not tested or not shown; [ ] = remark or other dose. Compounds with a hit are over-represented: about 1% of the library has one in this group of screens. Calls come from the whole dose curve; as a rule, active = well fitted curve in the direction sought with a large enough effect; inconclusive = small, poorly fitted or top-dose-only effect, or another doubt; inactive = no such curve, though single readings can be large; an effect the other way counts as inactive or inconclusive. Potency is the fitted concentration of half-maximal effect.

SMILES	WRN helicase inh-1	BLM helicase inh-1	FEN1 inh-1	APEX1 inh	L3MBTL1 block	RECQ1 helicase	FEN1 inh-2	others
Cc1ccc(N2C(=O)NC(=O)/C(=C/c3ccoc3)C2=O)cc1	31.6µM*	15.8µM*	35.5µM*	1.58µM*	.	12.6µM*	60.1*
CC[N+](C)(CC)CCCCOc1ccc2c(c1)C(=O)c1cc(OCCCC[N+](C)(CC)CC)ccc1-2	39.8µM*	-29.4%	?	-5.3%	3.2%	-13.3%	21.3*
O=C1NC(=O)N(Cc2ccc(F)cc2)C(=O)/C1=C\C=C\c1ccco1	35.5µM*	?	?	?	.	28.2µM*	.	WRN helicase inh-2=7.64µM*;TO displacement=-12.4%;BLM helicase inh-2=4.29µM*
Cc1cccc(N2C(=O)/C(=C/c3ccc(N4CCN(C)CC4)o3)C(=O)NC2=S)c1C	31.6µM*	-7.9%	-15.1%	-12.2%	-10.9%	-16.7%	84.9*
[N-]=[N+]=[N-]	.	.	.	26.6%	.	1.2%	.
C[n+]1c(-c2ccccc2)c2cc(N)ccc2c2ccc(N)cc21	2.67µM*	?	11.2µM*	10.6µM*	.	.	9.53*
O=[N+]([O-])c1ccc(N2CCCCCC2)c2nonc12	22.4µM*	-21.6%	?	-54.9%	-14.2%	.	42.6*
Cc1ccccc1-n1c(O)c(/C=C/C=Nc2ccccc2)c(=O)[nH]c1=O	?	-8.2%	-9.0%	-11.1%	0.7%	25.1µM*	84.9*
O=C1NC(=O)N(c2ccccc2)C(=O)/C1=C\c1ccc([N+](=O)[O-])s1	28.2µM*	-6.3%	31.6µM*	?	.	?	19*	WRN helicase inh-2=?;TO displacement=-15.4%;BLM helicase inh-2=17.1µM*
C=CC(=O)OCC	.	.	.	17.4%	.	-16.5%	.
CN1C(=O)NC(=O)/C(=C/c2ccc([N+](=O)[O-])o2)C1=O	?	-8.0%	25.1µM*	?	25.1µM*	i	33.8*
Cc1cccn2c(=O)c(/C=C(\C#N)c3nc4ccccc4s3)c(Oc3ccc(F)cc3)nc12	.	-4.2%	?	.	.	.	.
O=C1NC(=O)N(Cc2ccccc2)C(=O)/C1=C\c1ccco1	31.6µM*	?	44.7µM*	?	?	?	75.7*
C[C@]12C=CC(=O)C=C1CC[C@@H]1[C@@H]2CC[C@]2(C)OC(=O)CC[C@@H]12	.	.	.	19.0%	.	.	.
O=C(CO)C(O)C(O)C(O)CO (stereo not given)	-0.8%	2.0%	?	28.0%	3.3%	-0.4%	.
C[C@H]1CC[C@]2(NC1)O[C@H]1C[C@H]3[C@@H]4CC[C@H]5C[C@@H](O[C@@H]6O[C@H](CO)[C@H](O[C@@H]7O[C@H](CO)[C@@H](O)[C@H](O[C@@H]8OC[C@@H](O)[C@H](O)[C@H]8O)[C@H]7O[C@@H]7O[C@H](CO)[C@@H](O)[C@H](O)[C@H]7O)[C@H](O)[C@H]6O)CC[C@]5(C)[C@H]4CC[C@]3(C)[C@H]1[C@@H]2C	.	.	.	-3.4%	.	.	.
CSc1nc(N)c(N=Nc2ccc([As](=O)(O)O)cc2)c(=O)[nH]1	-17.5%[11.6 µM]	-15.9%	8.1%	-4.7%	-4.9%	-7.7%	75.7*
c1ccoc1	.	.	.	-3.4%	.	-14.9%	.
O=c1[nH]c(=O)n(Cc2ccco2)c(O)c1C=NCc1ccco1	-4.9%[11.6 µM]	-8.8%	-22.1%	0.7%	?	-2.2%	.
C[N+](C)(C)CCCl	.	-0.9%	.	0.3%	.	-12.3%	.
CN1/C(=C\C=C2C(=O)NC(=S)NC2=O)C(C)(C)c2ccccc21	13.9%	-28.7%	39.8µM*	2.9%	3.7%	-1.4%	75.7*
CN1C(=O)NC(=O)/C(=C/c2ccc([N+](=O)[O-])s2)C1=O	?	-0.6%	?	?	.	?	7.57*
COC(=O)C[C@@](O)(CCC(C)(C)O)C(=O)O[C@@H]1C(OC)=C[C@]23CCCN2CCc2cc4c(cc2[C@@H]13)OCO4	.	-1.3%	.	0.2%	.	-6.9%	.
CC(=O)O[C@H]1C[C@H]2CC[C@@H]3[C@@H](CC[C@]4(C)[C@H](OC(C)=O)[C@H]([N+]5(C)CCCCC5)C[C@@H]34)[C@]2(C)C[C@H]1[N+]1(C)CCCCC1	.	22.2%[21.4 µM]	.	-4.8%[21 µM]	.	-3.0%[25.9 µM]	.
COc1cccc2c1C(=O)c1c(O)c3c(c(O)c1C2=O)CC(O)(C(C)=NO)CC3OC1CC(N)C(O)C(C)O1 (stereo not given)	2.67µM*	.	?	.	.	.	30.1*	WRN helicase inh-2=21.5µM*;TO displacement=163.3%;BLM helicase inh-2=21.5µM*
SMILES	WRN helicase inh-1	BLM helicase inh-1	FEN1 inh-1	APEX1 inh	L3MBTL1 block	RECQ1 helicase	FEN1 inh-2	others
Cc1cccc(Oc2nc3c(C)cccn3c(=O)c2/C=C(\C#N)c2nc3ccccc3s2)c1	.	-5.1%	?	.	.	.	67.5*
COc1ccc(OC)c(C(O)C(C)N)c1 (stereo not given)	6.1%	1.9%	2.3%	4.6%	-9.4%	5.8%	.
CC1(C)S[C@@H]2[C@H](N)C(=O)N2[C@H]1C(=O)O	.	.	.	16.8%	.	.	.
CC1(C)OC(c2ccccc2)=C/C(=C/C=C2C(=O)NC(=S)NC2=O)O1	8.91µM*	22.4µM*	?	-11.1%	?	25.1µM*	84.9*
CN1CCc2nc3sc(C#N)c(N)c3c(-c3cccs3)c2C1	-2.9%	-3.3%	?	-1.3%	.	-1.9%	?
CCCCOCC1CO1 (stereo not given)	.	.	.	3.1%	.	2.2%	.
Cn1cccc1/C=C1/C(=O)NC(=S)N(Cc2ccc(F)cc2)C1=O	56.2µM*	?	-22.9%	?	.	25.1µM*	?
Cn1cccc1/C=C1\C(=O)NC(=O)N(Cc2ccccc2)C1=O	?	-19.7%	-1.4%	12.0%	.	?	.	WRN helicase inh-2=?;TO displacement=-12.7%;BLM helicase inh-2=?
CCCCOC(C)=O	.	.	.	1.6%	.	-0.4%	.
C=CCN1C[C@H](C)N([C@H](c2ccc(C(=O)N(CC)CC)cc2)c2cccc(O)c2)C[C@H]1C	.	-2.2%	.	-3.3%	.	-0.5%	.
CCOc1ccc(N2C(=O)NC(=O)/C(=C\c3ccccc3[N+](=O)[O-])C2=O)cc1	-6.3%	-0.1%	-23.5%	-4.1%	-0.7%	-2.5%	.

Source: PubChem BioAssay
